BAZ2B block: inhibitors of human BAZ2B bromodomain. 4.4% of 360,000 active. Q9UIF8. Potency, µM (doses to about 114 µM), for the others: at the top dose activity change, negative = inhibition, most hits filed as inhibitors. AlphaScreen BAZ2B-H3K14Ac peptide displacement; further: on the % scale 0 is the no-effect control and ±100 the full control effect; nearly all actives have a fitted effect of over 60% in size
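Multi-concentration screen (max 110 uM) measuring displacement of acetylated histone H3 peptide from BAZ2B by AlphaScreen, using 50 nM protein, 50 nM peptide and 10 ug/mL streptavidin donor plus Ni-chelate acceptor beads.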
L3MBTL1 block: blocks human L3MBTL1. Q9Y468. AlphaScreen L3MBTL1–H3K9me1 peptide binding. Potency, µM (top dose mostly 57.1 µM), for inactives: at the top dose activity, negative = inhibition, actives largely listed as inhibitors. 0.66% of 230,000 active; further: on the % scale 0 is the no-effect control and ±100 the full control effect; nearly all actives have a fitted effect of over 60% in size
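AlphaScreen proximity signal between nickel-chelate acceptor and streptavidin donor beads (final 10 ug/mL) reports binding of 50 nM L3MBTL1 to 75 nM biotin-H3 K9me1 peptide; complex incubated with compounds 30 min at room temperature; cefsulodin titration as control.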
HP1b binding inh: inhibitors of HP1-beta chromodomain binding to methylated histone tails; AlphaScreen HP1-beta / biotin-H3K9me3 peptide binding; Potency, µM (series often up to 114 µM), inactives show at the top dose activity change, negative = inhibition, most hits filed as inhibitors; 0.56% of 390,000 active; AID 540317; further: nearly all actives have a fitted effect of over 70% in size
Target sequence (P83916 whole entry, looked up): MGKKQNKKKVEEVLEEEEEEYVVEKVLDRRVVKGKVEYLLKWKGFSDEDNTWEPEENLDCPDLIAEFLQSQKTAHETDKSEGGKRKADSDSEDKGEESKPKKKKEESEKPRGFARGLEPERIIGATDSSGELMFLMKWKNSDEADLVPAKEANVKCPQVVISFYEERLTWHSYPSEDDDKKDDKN
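AlphaScreen: HP1-beta (50 nM) preformed 30 min with biotin-H3(1-18)K9me3 peptide (50 nM) in PBS pH 7.4, 0.01% Tween-20. Compound added for 30 min at RT, then streptavidin donor/nickel chelate acceptor beads (10 ug/mL) for 30 min.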
G9a block: inhibitors of human histone lysine methyltransferase G9a. Q96KQ7. G9a H3K9 monomethylation, AlphaScreen, 2 h. Potency, µM (doses to about 102 µM), inactives show at the top dose activity, negative = inhibition, usual class: inhibitors. 8.8% of 350,000 active. AID 504332; further: on the % scale 0 is the no-effect control and ±100 the full control effect; nearly all actives have a fitted effect of over 75% in size
Target sequence (Q96KQ7 913-1193 limits assumed): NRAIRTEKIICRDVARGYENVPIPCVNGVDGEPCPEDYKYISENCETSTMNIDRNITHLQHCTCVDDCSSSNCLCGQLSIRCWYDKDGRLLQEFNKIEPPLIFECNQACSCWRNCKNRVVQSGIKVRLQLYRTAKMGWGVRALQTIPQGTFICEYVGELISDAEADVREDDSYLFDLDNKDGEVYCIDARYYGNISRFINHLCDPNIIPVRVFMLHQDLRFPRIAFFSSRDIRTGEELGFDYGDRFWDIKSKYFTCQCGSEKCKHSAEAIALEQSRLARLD
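AlphaScreen detection with an anti-monomethyl H3K9 antibody quantified product after a 2 h room-temperature reaction containing 500 nM biotinylated H3K9 peptide, 20 µM SAM and 20 nM enzyme, which had been preincubated 15 min with compound.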
Sfp PPTase inh: blocks B. subtilis Sfp PPTase activity; Potency, µM, for the others: largest response in the series, negative = inhibition, actives largely listed as inhibitors; Biochemical Sfp PPTase activity, qHTS; Q9F4F7; 3.5% of 310,000 active; AID 1490;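 further: the enzyme is Sfp with the accession as filed and its product quenches rhodamine fluorescence; 0% = enzyme reaction without inhibitor and -100% = no enzyme wells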
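Compounds were incubated with enzyme (final 15 nM) for 15 min at room temperature before substrate addition started the reaction. Fluorescence at 525 nm excitation, 598 nm emission was recorded immediately and after 30 minutes.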
JMJD2A Tudor: blocks the human JMJD2A Tudor domain | O75164 | AlphaScreen JMJD2A-Tudor / H3K4me3 peptide binding | Potency, µM (highest dose often 114 µM), inactives show at the top dose activity change, negative = inhibition, actives largely listed as inhibitors | 4.4% of 390,000 active | AID 504339; further: on the % scale 0 is the no-effect control and ±100 the full control effect; nearly all actives have a fitted effect of over 50% in size
An asterisk follows results filed as active; [ ] = dose if it differs, or a comment. A selection: hits, their analogues and other compounds. The true share with any hit is near 12%. The call rests on the fitted dose curve; in most records, active means well fitted curve in the direction sought with a large enough effect; inconclusive means small, poorly fitted or top-dose-only effect, or another doubt; inactive means no such curve, though single readings can be large; an effect the other way counts as inactive or inconclusive. Potency means the concentration at half of the fitted maximal effect.

Screening CCOc1cccc(C(=O)Nc2cc(-c3nn4c(C)nnc4s3)ccc2C)c1 returned BAZ2B block -4%, L3MBTL1 block -15%, HP1b binding inh 51%, G9a block 4%, Sfp PPTase inh -2% and JMJD2A Tudor -12%.
For CS(=O)(=O)Nc1cccc(-c2cn3c(n2)SCC3)c1 the results were BAZ2B block -34%, HP1b binding inh inconclusive, G9a block -32%, Sfp PPTase inh 9% and JMJD2A Tudor 56µM*.
For CCn1c(=O)n(-c2ccc3c(c2)OCO3)c2nc(-c3cc(OC)ccc3OC)nc(C(N)=O)c21 the results were BAZ2B block inconclusive, HP1b binding inh 17%, G9a block 19%[59 µM] and JMJD2A Tudor -20%.
For O=C(O)c1ccc(/C=N/N2CCN(Cc3cccc4ccccc34)CC2)cc1 the results were BAZ2B block -33%, HP1b binding inh -13%, G9a block 45µM*, Sfp PPTase inh 10% and JMJD2A Tudor -35%.
`CC(=O)c1cccc(NC(=S)NC(=O)Cc2ccccc2)c1` gave BAZ2B block inconclusive, L3MBTL1 block 0%, HP1b binding inh 54%, G9a block 22µM*, Sfp PPTase inh 15% and JMJD2A Tudor -3%.
Screening COc1ccccc1OCC(=O)Nc1cc(C(F)(F)F)ccc1-n1cncn1 returned BAZ2B block 0%, L3MBTL1 block 7%, HP1b binding inh 44%, G9a block 45µM* and JMJD2A Tudor -3%.
Screening Cc1cc(C)cc(N=c2c([N+](=O)[O-])nn(-c3cccc(Cl)c3)n2O)c1 returned BAZ2B block inconclusive, HP1b binding inh -33%, G9a block 40µM*, Sfp PPTase inh -5% and JMJD2A Tudor inconclusive.
Screening CCOC(=O)c1[nH]c(C)c(C(=O)c2ccc(C)cc2)c1C returned BAZ2B block -38%, HP1b binding inh -4%, G9a block 26%[59 µM], Sfp PPTase inh 8% and JMJD2A Tudor inconclusive.
`CC(C)CC(=O)N1CCN(Cc2ccc(Cl)cc2)CC1` gave BAZ2B block inconclusive, L3MBTL1 block 1%, HP1b binding inh inconclusive, Sfp PPTase inh -20% and JMJD2A Tudor 10µM*.
`CCC(CC)c1nnc(NC(=O)CS(=O)(=O)c2ccccc2)s1` gave BAZ2B block 0%, HP1b binding inh -38%, G9a block 10µM*, Sfp PPTase inh 50µM* and JMJD2A Tudor -4%.
Screening CSc1ccc(CN2CCN(C(=O)c3ccncc3)CC2)cc1 returned BAZ2B block -13%, L3MBTL1 block 3%, HP1b binding inh -1%, G9a block -3%, Sfp PPTase inh 12% and JMJD2A Tudor -6%.
For C[C@H](O)C(N)C(=O)O (some centres undefined) the results were Sfp PPTase inh 10%.
For Cc1cccc(NC(=O)C(Cc2ccccc2)n2cccc2)c1C (centres undefined) the results were BAZ2B block 3%, HP1b binding inh 51%, G9a block -5%[59 µM] and JMJD2A Tudor 0%.
`CCN(CC)c1ccc(CNc2nc3ccccc3n2CC)cc1` gave BAZ2B block 45µM*, HP1b binding inh inconclusive, G9a block 32µM*, Sfp PPTase inh 3% and JMJD2A Tudor inconclusive.
For CSc1ccccc1C(=O)Nc1cccc([N+](=O)[O-])c1 the results were BAZ2B block inconclusive, L3MBTL1 block -15%, HP1b binding inh 8%, G9a block inconclusive, Sfp PPTase inh -16% and JMJD2A Tudor -31%.
For FC(F)(F)c1ccccc1-c1cc(NCc2cccs2)ncn1 the results were G9a block -33%[0.501 µM] and Sfp PPTase inh -8%.
Screening Cc1ccc(CNc2ncnc3ccc(-c4c(C)noc4C)cc23)cc1 returned Sfp PPTase inh -3% and JMJD2A Tudor -12%.
